CYP2C9 inh – blocks human cytochrome P450 2C9 | 96,000 compounds, 20% hits | inhibition, % at 5 µM | AID 777 | CYP2C9 Supersomes, luciferin-H conversion, luminescence;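 active = blocking of liver enzyme CYP2C9 beyond about 50% at 5 µM, limit read from the data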
Mac1 fbg inh – inhibitors of human CD11b/CD18 binding to fibrinogen. inhibition, % at 10 µM. 93,000 compounds, 0.54% hits. P05107+P11215. K562 CD11b/CD18 adhesion to fibrinogen, ATPlite luminescence; Mn2+ added to activate the integrin. AID 1497;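 active = primary inhibition of 50% or more at 10 µM, then 40% or more on retest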
CD11b adhes enh – enhancers of human CD11b/CD18 binding to fibrinogen. P05107+P11215. K562 CD11b/CD18 adhesion to fibrinogen, ATPlite luminescence. activation, % at 10 µM. 93,000 compounds, 0.07% hits. AID 1499;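 active = 10 µM primary screen giving 50% or more activity, confirmed by 40% or more on retest at that dose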
CYP2C9 activ – CYP2C9 (human) activation | 96,000 compounds, 1.4% hits | recombinant CYP2C9, luciferin-H conversion, luminescence; hits give high values; factor 1 = untreated enzyme, 0 = blocked | AID 1024 | activation factor at 5 µM;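 active = activation factor of 2 or more for CYP2C9 at a 5 µM dose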;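 also: 0 = sulfaphenazole-blocked wells and 1 = vehicle-only wells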
CYP2C19 act – cytochrome P450 2C19 (human) activation. 96,000 tested, under 10 active. activation factor at 5 µM. P33261. AID 1025. recombinant CYP2C19, luciferin-H EGE luminescence; hits give high values; 0 = fully inhibited enzyme, 1 = untreated enzyme;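 active = activation factor of at least 2 at 5 µM in the primary screen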;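 also: 0 = wells with 2.5 mM tranylcypromine and 1 = vehicle-only wells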
Target sequence (P33261 whole entry, looked up): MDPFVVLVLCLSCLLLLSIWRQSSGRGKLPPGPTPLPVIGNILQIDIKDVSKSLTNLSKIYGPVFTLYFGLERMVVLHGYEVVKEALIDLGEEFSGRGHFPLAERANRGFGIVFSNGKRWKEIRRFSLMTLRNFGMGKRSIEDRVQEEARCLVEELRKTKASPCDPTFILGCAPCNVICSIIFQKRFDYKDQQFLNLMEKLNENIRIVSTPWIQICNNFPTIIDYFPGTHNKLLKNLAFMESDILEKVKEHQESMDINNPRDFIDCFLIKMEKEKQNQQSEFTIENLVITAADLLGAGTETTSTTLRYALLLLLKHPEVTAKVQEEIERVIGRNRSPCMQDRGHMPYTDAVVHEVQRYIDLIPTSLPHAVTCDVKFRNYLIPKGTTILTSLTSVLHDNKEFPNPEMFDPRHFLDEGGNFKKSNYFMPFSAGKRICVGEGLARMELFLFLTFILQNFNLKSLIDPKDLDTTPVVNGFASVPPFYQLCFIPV
CYP2C19 inhib – human CYP2C19 inhibition; P33261; CYP2C19 Supersomes, luciferin-H EGE luminescence, 30 min; inhibition, % at 5 µM; 96,000 compounds, 21% hits;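 active = CYP2C19 inhibition above a set limit at 5 µM in the primary screen, cut at about 50% in these data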;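 also: plate controls were negative control wells for no effect and 2.5 mM tranylcypromine positive control for full effect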
* = called active by the depositor; . = not tested or not shown. A selection: hits, their analogues and other compounds. The true share with any hit is near 28%.

SMILES	CYP2C9 inh	Mac1 fbg inh	CD11b adhes enh	CYP2C9 activ	CYP2C19 act	CYP2C19 inhib
COc1ccc(CCNC(=O)c2ccc(-c3ccc([N+](=O)[O-])cc3)o2)cc1OC	.	24	-6	.	.	.
Cc1ccc(Cn2nnc3c(=O)[nH]c(C4CCN(C(=O)Cc5cccs5)CC4)nc32)cc1	89*	0	-3	0.1	0.5	48
CCN1C(=O)CC(Sc2ccccc2N)C1=O (configuration not stated)	41	7	-4	0.6	0.5	54*
CCC(CC)c1nnc(NC(=O)c2c(-c3ccccc3)noc2C)s1	58*	1	0	0.4	0.8	19
CCn1c(SCc2ccc(C)cc2)nnc1-c1cnccn1	5	7	0	1	0.5	49
CCOC(=O)NC(=O)CSc1nnnn1-c1ccccc1	-94	-4	0	1.9	0.5	46
O=C(c1cc(-c2cccs2)nc2ccccc12)N1CCN(S(=O)(=O)c2cccc(F)c2)CC1	69*	-5	-3	0.3	1	0
CC(C)n1nc(C(=O)NCCc2ccc(S(N)(=O)=O)cc2)c2ccccc2c1=O	63*	-3	0	0.4	0.9	9
CN1CCN(c2ncnc3c2[nH]c2ccc(F)cc23)CC1	9	-9	1	0.9	0.9	10
CN(C(=O)Cn1nnc(-c2cccc(C(F)(F)F)c2)n1)C1CCCCC1	-79	.	.	1.8	0.9	9
O=C(CSc1ccc(Cl)cc1)OCc1nnc(-c2ccccc2)o1	12	-29	-2	0.9	1	3
O=C(Nc1cccnc1Cl)C1c2ccccc2Oc2ccccc21	48	.	.	0.5	0.3	70*
CCOc1cc(CNc2ccccc2)cc(Br)c1OCC(=O)NC(C)(C)C	46	-12	-5	0.5	0.5	50
COc1cccc(C2C(C(=O)Nc3cccnc3)=C(C)Nc3nnnn32)c1OC (configuration not stated)	2	3	-4	1	1	0
C=CCNc1nc(N2CCCCC2)c(C#N)c2c1CN(Cc1ccccc1)CC2	90*	14	-1	0.1	0.4	62*
CC(=O)Oc1ccc(-c2cccc(C(=O)OCC(=O)N(C)c3ccccc3)c2)cc1	.	23	5	.	.	.
O=C(CN1CCN(S(=O)(=O)c2ccccc2)CC1)Nc1ccc(Cl)c(Cl)c1	18	19	1	0.8	0.2	77*
OC(COc1ccc2c(c1)OCO2)CN1CCc2ccccc2C1 (configuration not stated)	8	2	-5	0.9	0.6	43
Cc1cc(C)c(S(=O)(=O)n2cnc3ccccc32)c(C)c1	-15	-8	-2	1.1	1.1	-8
COc1ccc(S(=O)(=O)Nc2nnc(C(C)C)s2)cc1	35	-10	2	0.7	1.1	-15
COc1ccc(CNC(=O)c2cc(-c3ccccc3O)n[nH]2)cc1	-19	0	-1	1.2	1.2	-20
COc1ccc(OC)c(NC(=O)CSc2nnc(Cn3nnc4ccccc43)n2C)c1	-4	.	.	1	0.9	9
COc1ccc(OCCSc2nnc(CCNC(=O)c3ccc(OC)cc3)n2C)cc1	24	.	.	0.8	0.9	11
Cc1cccc(N2CCN(C(=O)COc3cc(=O)n(C)c4ccccc34)CC2)c1C	-6	.	.	1.1	0.5	51*
Cc1ccccc1N(CC(=O)N1CCN(c2ccccc2)CC1)S(C)(=O)=O	10	0	2	0.9	1.1	-7
SMILES	CYP2C9 inh	Mac1 fbg inh	CD11b adhes enh	CYP2C9 activ	CYP2C19 act	CYP2C19 inhib
Cc1c(NC(=O)CN2CCN(C(=O)c3ccco3)CC2)c(=O)n(-c2ccccc2)n1C	-5	.	.	1.1	1.1	-9
CCOC(=O)C1=C(C)N(C)C(=O)NC1c1cc2c(cc1Br)OCO2 (configuration not stated)	38	7	4	0.6	0.4	62*
Cc1cccc(NC(=O)c2cc(NC(=O)CCCC(=O)O)ccc2Cl)n1	-33	5	-5	1.3	1	1
Cc1csc(=O)n1CCC(=O)O	-33	6	-1	1.3	1.2	-20
O=C(CSc1ccc(Cl)cc1)Nc1ccccc1N1CCN(C(=O)c2ccccc2)CC1	24	7	-3	0.8	0.9	10
COc1ccc(S(=O)(=O)Nc2cccc(NC(C)=O)c2)cc1	30	17	-3	0.7	0	95*
COc1ccc(S(=O)(=O)N2CCC(C(=O)NCCc3ccc4c(c3)OCO4)CC2)cc1	-112	-5	-3	2.1*	0.1	86*
NCCc1nnc(SCc2ccc(F)cc2)o1	75*	-7	-2	0.3	0.1	90*
O=C1CSC(c2cn(-c3ccccc3)nc2-c2cc3ccccc3oc2=O)N1Cc1ccco1 (configuration not stated)	76*	.	.	0.2	0.4	55*
CC1(CCc2ccc(O)cc2)NC(=O)NC1=O (configuration not stated)	0	-29	-5	1	1	2
O=C(NC1CCCCC1)N(CCN1CCCC1)Cc1cc2cc3c(cc2[nH]c1=O)OCCO3	6	-18	-5	0.9	0.9	5
O=C(c1cccnc1)N1CCN(C(=O)c2ccccc2F)CC1	65*	-11	-4	0.3	0.5	51*
COc1ccc(-n2c(SCC(=O)NNC(=O)c3ccccc3C)nnc2-c2ccncc2)cc1	29	.	.	0.7	0.8	17
COc1ccc(/C=N/NC(=O)c2cc(-c3ccc(C)cc3C)nc3ccccc23)cc1COC(C)=O	74*	.	.	0.3	0.5	47
COCCNCC(=O)C12CC3CC(CC(C3)C1)C2	-8	0	4	1.1	0.8	25
CSc1ncc(Cl)c(C(=O)Nc2ccc(S(=O)(=O)N3CCOCC3)cc2)n1	6	-4	-5	0.9	1	-1
Cc1oc2c(c1C(=O)Nc1cccc3ccccc13)CCCC2	81*	-13	-6	0.2	0.2	85*
O=C(CSc1ncc(-c2ccccc2)n1CC1CCCO1)N1CCCCC1 (configuration not stated)	9	22	6	0.9	0.4	58*
Cc1nn(-c2ccccc2)c(OC(=O)c2cccs2)c1S(=O)(=O)c1ccccc1	80*	.	.	0.2	0.4	62*
CCC1CCC(c2nnc(-c3ccc([N+](=O)[O-])cc3)o2)CC1 (configuration not stated)	.	-9	0	.	.	.
COc1ccc2c(c1OC)C(=O)N1c3ccccc3C(=O)N(c3ccc(F)cc3)C21 (configuration not stated)	0	3	0	1	1	0
CCOc1cc(N2CCOCC2)c(OCC)cc1NC(=O)CN1C(=O)NC2(CCc3ccccc32)C1=O (configuration not stated)	44	6	0	0.6	0.8	21
O=C(NCCC1=CCCCC1)C1CCN(C(=O)c2ccc(Cl)cc2)CC1	40	.	.	0.6	0.9	10
O=S(=O)(NCCCN1CCN(c2ccccc2F)CC1)c1cccc2cccnc12	-135	2	-1	2.3*	0.4	55*
CC12C(=O)N(Cc3ccco3)C(=O)C1C1c3ccccc3C2c2ccccc21 (configuration not stated)	35	3	-3	0.6	0.4	57*
CC1=NNC(=O)C1C(c1ccccc1)C(C#N)C#N (configuration not stated)	24	-6	-1	0.8	0.7	25
CC(=O)c1cccc(NS(=O)(=O)c2cc(OCC(N)=O)c(C)cc2Cl)c1	28	0	-1	0.7	0.9	13
COCCOC(=O)c1c(C)n(C)c2ccc(OC(=O)C3CC3)cc12	30	6	-2	0.7	0.8	25
